In all, about 3,700 sequences were measured (“z-score”: median about 4, highest 2% from about 8.4 on). The entries come from a sample that favours the highest values as a whole.

Experiment [1] deals with PU.1 (IVT) (UniProt P17947 1-270). Put plainly: protein-binding microarray (PBM); 20 mM HEPES pH 7.9, 100 mM NaCl, 1 mM DTT, 0.2 mg/mL BSA, 0.02% Triton X-100, 2% milk, 0.4 mg/mL salmon testes DNA; 1 h; temperature not stated; high values mean tight binding. The conditions noted are these: dsDNA, one strand shown. A digest of the protocol:
(§1)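 Binding is given as a z-score derived from scanned fluorescence that was normalised by linear regression. To obtain it, full-length untagged PU.1 from coupled human in vitro transcription/translation was applied for 1 h to custom double-stranded DNA microarrays of 20-bp genomic sites and single-nucleotide variants, using 10 probes per site with 5 in each orientation. The binding buffer was HEPES pH 7.9 with 100 mM NaCl, 2% milk and salmon testes DNA, and detection used anti-PU.1 and then a fluorescent secondary antibody.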

The target is the same in experiment [2]. Described as above. The conditions noted are these: dsDNA, one strand shown. Put shortly: as §1
This is another data set of the same source.

For the sequence “GCCTAGCACGCTTTAGGGAACTACTGTGGGTGCTAGGTCTTGATTCGCTTGACGCTGCTG”, the binding signal in experiment [1] came out at 3.58 z-score.

Consider “GCCTAGCACCCTAAAGGGAAGTGTAAATAGTGCTAGGTCTTGATTCGCTTGACGCTGCTG”, for which the binding signal in experiment [1] was 3.27 z-score. “GCCTAGCACCAAATCAGGAACTGATGCGGGTGCTAGGTCTTGATTCGCTTGACGCTGCTG” showed a binding signal in experiment [1] of 3.39 z-score. Consider “GCCTAGCACTTTTATCAGGAAATGACTGGGTGCTAGGTCTTGATTCGCTTGACGCTGCTG”, for which the binding signal in experiment [1] came out at 0.896 z-score.

Sequence “GCCTAGCACTCAGGAGGGAAGTGAAGAAAGTGCTAGGTCTTGATTCGCTTGACGCTGCTG” returned a binding signal in experiment [2] of 2.65 z-score.

In the case of “GCCTAGCACAGATTGTGGAAGTACTGTGAGTGCTAGGTCTTGATTCGCTTGACGCTGCTG”, the binding signal in experiment [2] was 2.73 z-score.

For the sequence “GCCTAGCACAGAATAGGGAAGTGAGAAATGTGCTAGGTCTTGATTCGCTTGACGCTGCTG”, the binding signal in experiment [2] was determined as 6.39 z-score. The sequence “GCCTAGCACCAGAAAAGGAAGTGGGGGTGGTGCTAGGTCTTGATTCGCTTGACGCTGCTG” showed a binding signal in experiment [1] of 3.51 z-score. Same read-out and setting: then “GCCTAGCACCTGGGAGGGAACTGAAACTCGTGCTAGGTCTTGATTCGCTTGACGCTGCTG”, with 0.859 z-score.

Regarding “GCCTAGCACTGGAAGAGGAAGTGGCACTGGTGCTAGGTCTTGATTCGCTTGACGCTGCTG”, the binding signal in experiment [1] turned out to be 5.78 z-score. Still for that read-out and setting: with “GCCTAGCACCTTTTAAGGAAGTGCTCACTGTGCTAGGTCTTGATTCGCTTGACGCTGCTG” the figure was 4.92 z-score.

The sequence “GCCTAGCACGAAAAGGGGAAGTTGGGTTGGTGCTAGGTCTTGATTCGCTTGACGCTGCTG” showed a binding signal in experiment [2] of 8.21 z-score. Still for that read-out and setting: then “GCCTAGCACGAAAAGAGGAAGTAGGATAAGTGCTAGGTCTTGATTCGCTTGACGCTGCTG”, with 8.46 z-score; and “GCCTAGCACGAAAAGAGGAAGTTGGACATGTGCTAGGTCTTGATTCGCTTGACGCTGCTG”, with 8.75 z-score. In turn, “GCCTAGCACGAAGTAGGGAAGTGAAAGAGGTGCTAGGTCTTGATTCGCTTGACGCTGCTG” gave a binding signal in experiment [1] of 3.36 z-score.

For “GCCTAGCACGAAAAGAGGAAATGGGGAGTGTGCTAGGTCTTGATTCGCTTGACGCTGCTG”, in experiment [1], the binding signal worked out at 5.14 z-score. In experiment [2], “GCCTAGCACGAAAAGAGGAAGTTGCTTACGTGCTAGGTCTTGATTCGCTTGACGCTGCTG” registered a binding signal of 9.03 z-score. “GCCTAGCACGAAAAGAGGAAGTGAGAAACGTGCTAGGTCTTGATTCGCTTGACGCTGCTG” registered a binding signal in experiment [2] of 8.29 z-score.

As to “GCCTAGCACGAAAAAAGGAAGTAGTATAAGTGCTAGGTCTTGATTCGCTTGACGCTGCTG”, the binding signal in experiment [2] was found to be 6.96 z-score. The same measure, in the same setting: with “GCCTAGCACGAAAAGAGGAAGTCTTGCATGTGCTAGGTCTTGATTCGCTTGACGCTGCTG” the figure was 8.22 z-score; with “GCCTAGCACGAAAAGAGGAAGCCCATGTGGTGCTAGGTCTTGATTCGCTTGACGCTGCTG”, 5.2 z-score. The same measure, in the same setting: then “GCCTAGCACGAAAAGAGGAAGTTGGGGAAGTGCTAGGTCTTGATTCGCTTGACGCTGCTG”, with 8.94 z-score.

With “GCCTAGCACGAAAAGAGGAAGAGTCTTAGGTGCTAGGTCTTGATTCGCTTGACGCTGCTG”, the binding signal in experiment [1] is 5 z-score. “GCCTAGCACAAAAAAAGGAAGTGAAAGTAGTGCTAGGTCTTGATTCGCTTGACGCTGCTG” showed a binding signal in experiment [2] of 6.78 z-score. Take “GCCTAGCACGGTGGGAGGAAGTGATCGGTGTGCTAGGTCTTGATTCGCTTGACGCTGCTG”: the binding signal in experiment [1] amounted to 3.72 z-score.

“GCCTAGCACGAAAAGGGGAAGTGAGGGATGTGCTAGGTCTTGATTCGCTTGACGCTGCTG” returned a binding signal in experiment [2] of 7.81 z-score.

In turn, “GCCTAGCACGAAAAAAGGAAGTTGCACAGGTGCTAGGTCTTGATTCGCTTGACGCTGCTG” registered a binding signal in experiment [2] of 6.42 z-score. On the same count and under the same terms, then “GCCTAGCACTGGGAGGAGAAGTGAAACCTGTGCTAGGTCTTGATTCGCTTGACGCTGCTG”, with 1.37 z-score. “GCCTAGCACTGAAAGAGGAATTGCAACCAGTGCTAGGTCTTGATTCGCTTGACGCTGCTG” came in with a binding signal in experiment [2] of 2.04 z-score. For “GCCTAGCACGAAAAGAGGAAGTTAAAGAAGTGCTAGGTCTTGATTCGCTTGACGCTGCTG”, the binding signal in experiment [2] came out at 8.52 z-score. The same measure, in the same setting: with “GCCTAGCACGAAAAGAGGAAGTGAAGTTAGTGCTAGGTCTTGATTCGCTTGACGCTGCTG” the figure was 8.28 z-score; with “GCCTAGCACGAAAAGAGGAAGTCTGAAAAGTGCTAGGTCTTGATTCGCTTGACGCTGCTG”, 7.48 z-score. The same measure, in the same setting: then “GCCTAGCACAGTTGGAGGAAGTGGCACTTGTGCTAGGTCTTGATTCGCTTGACGCTGCTG”, with 2.78 z-score; and “GCCTAGCACGAAAACAGGAAGTGGGGATGGTGCTAGGTCTTGATTCGCTTGACGCTGCTG”, with 7.43 z-score.

In experiment [2], “GCCTAGCACCAAAAGAGGAAGTGGTGAAAGTGCTAGGTCTTGATTCGCTTGACGCTGCTG” registered a binding signal of 8.4 z-score. The same measure, in the same setting: with “GCCTAGCACCAAAAGAGGAAGTCAGAGAGGTGCTAGGTCTTGATTCGCTTGACGCTGCTG” the figure was 7.94 z-score.

For the sequence “GCCTAGCACCAAAGAAGGAAGTGAAACTGGTGCTAGGTCTTGATTCGCTTGACGCTGCTG”, in experiment [2], the binding signal amounted to 4.74 z-score.

For the sequence “GCCTAGCACCAAAAGAGGAAGTCAAGCTGGTGCTAGGTCTTGATTCGCTTGACGCTGCTG”, in experiment [2], the binding signal amounted to 7.88 z-score. The same measure, in the same setting: with “GCCTAGCACCAAAAGAGGAAGTTGGCAAAGTGCTAGGTCTTGATTCGCTTGACGCTGCTG” the figure was 8.72 z-score. For the sequence “GCCTAGCACCAAAAGAGGAAGTGAAGCTGGTGCTAGGTCTTGATTCGCTTGACGCTGCTG”, the binding signal in experiment [2] came to 8.37 z-score. Turning to “GCCTAGCACCAAAAGAGGAAGTGGTATCAGTGCTAGGTCTTGATTCGCTTGACGCTGCTG”, the binding signal in experiment [2] was determined as 8.24 z-score. “GCCTAGCACCAAAAGAGGAACTGCTGCTGGTGCTAGGTCTTGATTCGCTTGACGCTGCTG” gave a binding signal in experiment [2] of 6.83 z-score. For the sequence “GCCTAGCACCAAAAGAGGAAGTGGCATATGTGCTAGGTCTTGATTCGCTTGACGCTGCTG”, the binding signal in experiment [2] turned out to be 8.01 z-score. In experiment [1], “GCCTAGCACTGAGAGAGGAAGTAACTTAAGTGCTAGGTCTTGATTCGCTTGACGCTGCTG” gave a binding signal of 5.44 z-score.

In experiment [2], “GCCTAGCACCTGCCAGGGAAGTGAAATCAGTGCTAGGTCTTGATTCGCTTGACGCTGCTG” had a binding signal of 1.1 z-score. Same read-out and setting: with “GCCTAGCACGAGAAGAGGAAGTGAGATCTGTGCTAGGTCTTGATTCGCTTGACGCTGCTG” the figure was 6.45 z-score; with “GCCTAGCACAAAAAGAGGAAGAGGGGACAGTGCTAGGTCTTGATTCGCTTGACGCTGCTG”, 5.23 z-score. In experiment [2], “GCCTAGCACAAAAAAGGGAAGTGACATACGTGCTAGGTCTTGATTCGCTTGACGCTGCTG” returned a binding signal of 7.76 z-score. On the same count and under the same terms, then “GCCTAGCACAAAAAAGGGAAGTGATTTAAGTGCTAGGTCTTGATTCGCTTGACGCTGCTG”, with 8.59 z-score; and “GCCTAGCACAAAAAAGGGAAGTGCCATAAGTGCTAGGTCTTGATTCGCTTGACGCTGCTG”, with 7.55 z-score.

Take “GCCTAGCACAAAAAGGGGAAGTGACATAAGTGCTAGGTCTTGATTCGCTTGACGCTGCTG”: in experiment [2], the binding signal worked out at 8.47 z-score. For “GCCTAGCACAAAGTGGGGAAGTGACAAAAGTGCTAGGTCTTGATTCGCTTGACGCTGCTG”, the binding signal in experiment [1] came out at 3.36 z-score. Consider “GCCTAGCACAAAAAAGGGAAGTGAAAATAGTGCTAGGTCTTGATTCGCTTGACGCTGCTG”, for which, in experiment [2], the binding signal came to 7.69 z-score. On the same count and under the same terms, with “GCCTAGCACGAAAAGAGGAACCGTATGGTGTGCTAGGTCTTGATTCGCTTGACGCTGCTG” the figure was 5.79 z-score; with “GCCTAGCACTAAAAGAGGAAGTGCAACCAGTGCTAGGTCTTGATTCGCTTGACGCTGCTG”, 8.29 z-score; with “GCCTAGCACTAAAAGAGGAAGTGACCTCAGTGCTAGGTCTTGATTCGCTTGACGCTGCTG”, 7.82 z-score. “GCCTAGCACTAAAAGAGGAAGAGGAAGAAGTGCTAGGTCTTGATTCGCTTGACGCTGCTG” gave a binding signal in experiment [1] of 5.75 z-score. In turn, “GCCTAGCACTAAAAGAGGAAGTGCATTCAGTGCTAGGTCTTGATTCGCTTGACGCTGCTG” showed a binding signal in experiment [2] of 8.5 z-score. In experiment [2], “GCCTAGCACTAAAAGAGGAAGTAGGAATAGTGCTAGGTCTTGATTCGCTTGACGCTGCTG” had a binding signal of 8.36 z-score. “GCCTAGCACTAAAAGAGGAAGTAGCCAAAGTGCTAGGTCTTGATTCGCTTGACGCTGCTG” returned a binding signal in experiment [2] of 8.23 z-score. “GCCTAGCACAGCAGGAGGAAGTGGGTGGAGTGCTAGGTCTTGATTCGCTTGACGCTGCTG” displayed a binding signal in experiment [1] of 3.97 z-score.

On to “GCCTAGCACAAAAAAAGGAAATGAAATTAGTGCTAGGTCTTGATTCGCTTGACGCTGCTG”, for which the binding signal in experiment [2] worked out at 3.65 z-score. Sequence “GCCTAGCACCAAAAGAGGAAGAGTCTGACGTGCTAGGTCTTGATTCGCTTGACGCTGCTG” showed a binding signal in experiment [2] of 4.26 z-score. On the same count and under the same terms, with “GCCTAGCACACAAAAAGGAACTGTTCCCCGTGCTAGGTCTTGATTCGCTTGACGCTGCTG” the figure was 2.27 z-score.

These data come from paper PMC6451091, “NextPBM: a platform to study cell-specific transcription factor binding and cooperativity”.
